TIM10 inh – inhibits growth of TIM10 yeast strain; inhibition, % at 10 µM; S. cerevisiae TIM10 strain growth, BacTiter-Glo luminescence, 24 h; 330,000 compounds, 1.4% hits; AID 463195;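 active = inhibition of 40% or more at the single tested concentration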;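 also: wild-type TIM10 isogenic control strain grown at permissive 25 °C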
SKKanGAS inh – SKKanGAS growth inhibition; S. pyogenes SKKanGAS, kanamycin growth, BacTiter-Glo, 6 h; inhibition, % at 7.5 µM; 300,000 compounds, 1.3% hits;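 active = mean replicate score, as percent of positive control median, at least 50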;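 also: strain carries kanamycin resistance gene driven by streptokinase promoter and grows in 40 µg/ml kanamycin; loss of luminescence reflects streptokinase promoter inhibition or plain growth inhibition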
tim10-1 inh – tim10-1 yeast growth inhibition | S. cerevisiae tim10-1 ts strain growth, BacTiter-Glo, 24 h | inhibition, % at 20 µM | 330,000 compounds, 2.2% hits;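 active = inhibition of at least 40%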;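 also: mutant grown at 25 °C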
V-ATPase pHluor – regulators of yeast V-ATPase proton transport; response, % at 10 µM; 350,000 compounds, 0.37% hits; S. cerevisiae, pHLuorin cytosolic pH fluorescence; in the data active = response mostly above about 7.3%, no sharp cut-off; inactive = mostly below about 5.4%; also: actives read high
PfHsp90 yeast 2 – reduces growth (ATP signal) of yeast expressing P. falciparum Hsp90; S. cerevisiae expressing PfHsp90, BacTiter-Glo ATP, 48 h; yeast lacking PDR1 and PDR3 efflux regulators; inhibition, % at 9.4 µM; 310,000 compounds, 0.32% hits; AID 504621;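 active = every replicate shows inhibition above about 80%, whatever the replicate mean, limit read from the data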
tim23-1 inh – inhibits growth of tim23-1 mutant yeast. 330,000 compounds, 1.3% hits. S. cerevisiae tim23-1 growth, BacTiter-Glo luminescence, 24 h. inhibition, % at 20 µM;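 active = growth inhibition of the mutant yeast at or above 50%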;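 also: temperature-sensitive mutant grown at 25 °C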
Large screens that a line does not name were inactive. Sampled rows, rich in hits. Any-hit rate of the full collection: about 4.6%.

Cc1onc(-c2ccccc2)c1C(=O)NNC(=S)NC(=O)c1ccc(Br)cc1	SKKanGAS inh 125 (no result: TIM10 inh, tim10-1 inh, tim23-1 inh)
C/C(=N\NC(=S)NC1CCCCC1)c1cccc(Br)c1	none
CCC(=O)/C=C1/Sc2ccc(OC)cc2N1CCO	none
O=C(C=Cc1ccccn1)c1ccccc1O	PfHsp90 yeast 2 114 (no result: TIM10 inh, SKKanGAS inh, tim10-1 inh, tim23-1 inh)
CC(C)c1c(C(=O)N/N=C/c2cccc(OCc3ccccc3)c2)nnn1-c1nonc1N	SKKanGAS inh 80.9
COc1ccc(S(=O)(=O)Nc2ccc(-n3cnnn3)cc2)cc1[N+](=O)[O-]	none (no result: SKKanGAS inh, PfHsp90 yeast 2)
COc1ccc(C(=O)NC(=S)NNC(=O)c2cnccn2)cc1	PfHsp90 yeast 2 94.0
Cc1ccc(N=Cc2cccc(O)c2O)c(C)c1	SKKanGAS inh 57
O=C1/C(=C/c2cccc(Cl)c2)CSc2sccc21	none
O=C(Nc1ccc(NS(=O)(=O)c2ccccc2)cc1)c1ccccc1Cl	none (no result: SKKanGAS inh)
N=C(N)c1ccc(Cl)cc1	none
COC(=O)C1CCN(C(=O)COC(=O)CC(NC(N)=O)c2ccc(Cl)cc2)CC1 (stereo not drawn)	none
CCN(CC(=O)Nc1ccccc1OC)C(=O)c1cc(S(=O)(=O)N2CCCCCC2)ccc1OC	none (no result: PfHsp90 yeast 2)
NC(=O)c1ccc(NC(=O)COC(=O)c2c3c(nc4ccccc24)/C(=C\c2cccs2)CCC3)cc1	SKKanGAS inh 91 (no result: PfHsp90 yeast 2)
COC(CNC(=O)c1ccc2c(c1)ncn2C1CCCCCC1)OC	none
CCOc1ccccc1OCCCCCc1c(C)n[nH]c1C	SKKanGAS inh 60.9 (no result: V-ATPase pHluor)
COc1ccc(OCC(=O)Nc2ccc3nc(C)sc3c2)cc1	none
CCOC(=O)C1CCCN(C(=O)CNC(=O)c2ccc(Br)o2)C1 (stereo not drawn)	none (no result: SKKanGAS inh)
Clc1ccc2c(N/N=C/c3cccc(Br)c3)ccnc2c1	SKKanGAS inh 82 (no result: TIM10 inh, tim10-1 inh, tim23-1 inh)
CCCCC[n+]1ccn(C2=C([O-])c3ccccc3C(=O)/C2=N\S(=O)(=O)c2ccccc2)c1	SKKanGAS inh 73.7
COc1ccc(-c2ccc(NCCN3CCOCC3)nn2)cc1OC	none
CN(C)NC(=S)Nc1cccc(C(F)(F)F)c1	none
Cc1ccc(-n2[nH]c(C)c(/C=N/NC(=O)c3ccc(O)cc3O)c2=O)cc1	SKKanGAS inh 101.9
CC(=O)Nc1ccc(/C=N/Nc2nc3ccccc3[nH]2)cc1	none
CC(C)C[C@H](NC(=O)OC(C)(C)C)C(=O)N[C@@H](CO)[C@H](O)[C@@H]1C[C@@H]1C(=O)NC1CC1	none
O=C(Nc1nncs1)c1cccc(S(=O)(=O)N2CCc3ccccc32)c1	none
CCCN1C(=O)c2ccc(C(=O)Nc3ccccc3C(=O)O)cc2C1=O	none
Cc1ccc(C(=O)Oc2cc(N)n(S(=O)(=O)c3ccc(C)cc3)n2)cc1	none
COc1ccc(-c2n[nH]c(C)c2-c2ccc(Cl)cc2)c(O)c1	SKKanGAS inh 68
COC(=O)CCCC1=CC2=C(c3ccccc3)C(=O)C(C)(OC(=O)C3CCCC3)C(=O)C2=CN1CCc1c[nH]c2ccccc12 (stereo not drawn)	none (no result: PfHsp90 yeast 2)
Clc1ccc(SCc2cc(Cl)nc(-c3ccccc3)n2)cc1	SKKanGAS inh 66.9
COC(=O)c1ccc(Cl)c(NC(=O)NC23CC4CC(CC(C4)C2)C3)c1	none
COc1ccc2cc3cc(C(=O)N4CCCCCC4)oc3nc2c1	none
O=C(Nc1ccc(-c2csc(Nc3ccccc3)n2)cc1)c1cccc(C(F)(F)F)c1	SKKanGAS inh 64.6
O=C(Cc1ccccc1)N/N=C/c1cc(Br)cc(Br)c1O	SKKanGAS inh 112
Cc1nc([N+](=O)[O-])c(C(=O)OCc2ccccc2)n1C	none (no result: PfHsp90 yeast 2)
Cc1sc2nc(C3CC3)nc(SCC(=O)NCc3ccco3)c2c1C	PfHsp90 yeast 2 84
CCOc1ccc(S(=O)(=O)NCCC(=O)NCC(c2ccc(F)cc2)N2CCOCC2)cc1 (stereo not drawn)	none
CCOC(=O)c1ccc(NC(=O)c2nn(CC)cc2Br)cc1	none
O=C(c1ccccc1)c1ccc2ccccc2c1	none (no result: TIM10 inh, SKKanGAS inh, tim10-1 inh, tim23-1 inh)
Clc1cc(CSc2ccccc2)nc(-c2ccccc2)n1	SKKanGAS inh 58.3
O=C(NNc1c(Cl)cccc1Cl)c1c(F)cccc1Cl	SKKanGAS inh 51
Cc1sc2ncnc(Sc3nnnn3-c3ccccc3)c2c1C	none
CC1=C(C(=O)N(C(C)C)C(C)C)CC(CC(=O)NCc2cccs2)C(=O)N1Cc1ccccc1 (stereo not drawn)	none (no result: TIM10 inh, SKKanGAS inh, tim10-1 inh, PfHsp90 yeast 2, tim23-1 inh)
O=C(N/N=C/c1cc(Cl)ccc1O)c1ccncc1	SKKanGAS inh 99
CCN(CC)CCN(C(=O)c1ccc2c(c1)CCCC2)c1nc2ccc(F)cc2s1	none
CC(=NNC(=S)Nc1cccc(C)c1)c1ccccn1	PfHsp90 yeast 2 112 (no result: TIM10 inh, SKKanGAS inh, tim10-1 inh, tim23-1 inh)
O=C(c1ccc2c(c1)CCN2S(=O)(=O)c1ccccc1)N1CCN(c2ccc(F)cc2)CC1	V-ATPase pHluor 14
C/C(=N\NC(=O)C(c1ccccc1)c1ccccc1)c1ccccn1	SKKanGAS inh 70
O=C(Nc1ccc(C(=O)O)cc1)/C(=C\c1cccc([N+](=O)[O-])c1)NC(=O)c1ccc(Br)o1	none
Cc1c(-n2cc(C(=O)O)c(=O)c3cc(F)c(N4CCCC(O)C4)c(F)c32)c(=O)n(-c2ccccc2)n1C (stereo not drawn)	none
O=C(NC(=S)Nc1ccc(Cl)c(C(=O)O)c1)c1ccc(OCc2ccccc2)cc1	none
CCC(=O)N1CCN(c2ccccc2NC(=O)c2ccc([N+](=O)[O-])o2)CC1	none
Oc1ccc(N=Nc2ccccc2C(F)(F)F)c2cccnc12	SKKanGAS inh 97.5
O=C(O)c1ccccc1N/N=C/c1cc(Br)cc(Br)c1O	SKKanGAS inh 58
CCCCN(CCCC)C(=S)N/N=C/c1c(C)[nH]n(-c2ccccc2)c1=O	SKKanGAS inh 88.2
C/C(=N\Nc1ccc(Cl)c(C(=O)O)c1)c1ccc(Br)s1	SKKanGAS inh 58
CCc1ccc(NC(=O)N(Cc2cccnc2)Cc2ccco2)cc1	none
CCN(CC(=O)Nc1c(F)cccc1F)C(=O)c1ccc(OCc2c(C)noc2C)cc1	none (no result: SKKanGAS inh)
CC1(C)N=C(N)NC(Nc2ccccc2)=N1	SKKanGAS inh 64
Cn1c(=O)c([N+](=O)[O-])c(Cl)c2ccccc21	V-ATPase pHluor 32.3 (no result: TIM10 inh, tim10-1 inh, PfHsp90 yeast 2, tim23-1 inh)
COc1ccc(C(=O)Nc2ccccc2C(=O)N2CCCCC2C)cc1 (stereo not drawn)	none (no result: V-ATPase pHluor)
Cc1cc(/C=C2\SC(=Nc3ccccc3)NC2=O)c(C)n1-c1ccc(S(N)(=O)=O)cc1	SKKanGAS inh 72.2
